# Reference: ChEMBL document CHEMBL1201862, “PubChem BioAssay data set” (2004)
# Hit rate of the full screen: of about 56,000 sequences, about 5,400 (9.6%) were called active. Cut-off read from the data, not from the text of the source: active = GI50 up to about 1.1 µM and inactive = higher. The entries come from a sample that favours actives as a whole. Potency and affinity values are given separately.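 Dose response: 5 concentrations. Exposure: 48 h. Format: 96-well plates. Endpoint: linear interpolation; highest concentration if not reached. GI50 is the concentration that inhibits growth by half.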
# System: K562
# Assay: NCI tumour cell line growth inhibition, 48 h
row,Substance,GI50 [µM]
1,"[Bis(aminomethyl)pentamethylenesilane]dichloropaltinum(II), CHEMBL2146202",3.47
2,"[Bis(aminomethyl)tetramethylenesilane]dichloropaltinum(II), CHEMBL2146205",10.2
3,"[Bis(aminomethyl)tetramethylenesilane]tetrachloropaltinum(IV), CHEMBL2146189",2.57
4,"cis-Bis[[(trimethylsilyl)methyl]amino]tetrachloroplatinum(IV), CHEMBL2146191",2.92
5,"[Bis(aminomethyl)dimethylsilane]tetrachloroplatinum(IV), CHEMBL2146190",3.78
6,"[Bis(aminomethyl)diethylsilane]tetrachloroplatinum(IV), CHEMBL2146203",0.916
7,"[Bis(aminomethyl)pentamethylenesilane]tetrachloropaltinum(IV), CHEMBL2146204",1.79
8,"[Bis(aminomethyl)ethylmethylsilane]tetrachloroplatinum(IV), CHEMBL2146192",1.69
9,"[Bis(aminomethyl)dimethylsilane]dichloroplatinum (II), CHEMBL2146201",16.5
10,"CHLOROTRIPHENYLSTANNANE, CHEMBL515580",0.0256
11,"CISPLATIN, CHEMBL11359",5.56
12,"mu-(1,7-nanodiamine-N,N')bis-(cis-aminedichloroplatimum (II)), CHEMBL2146215",30.7
